Inconclusive results are not listed. The source made the active and inactive calls. Calls follow the shape of the dose curve; as a rule, active = well fitted curve in the direction sought with a large enough effect; inconclusive = small, poorly fitted or top-dose-only effect, or another doubt; inactive = no such curve, though single readings can be large; an effect the other way counts as inactive or inconclusive.
Columns and labels:
[1] = qHTS of pediatric cancer cell lines to identify multiple opportunities for drug repurposing: Primary screen for TC32 cells (AID 1347089); also: nearly all actives have a fitted effect of over 60% in size; also: potency is read from the fitted curve at half-maximal effect
Procedure, shortened: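 TC32 cells, 500-1,000/well in growth medium, compound-treated 48 h at 37 °C; viability from CellTiter-Glo luminescence. Primary screen: MIPE 11-point (0.78 nM–46 µM final), NPC 8-point (0.59 nM–46 µM final); confirmatory at 11-point dilutions.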

[2] = qHTS of pediatric cancer cell lines to identify multiple opportunities for drug repurposing: Primary screen for DAOY cells (AID 1347090); also: nearly all actives have a fitted effect of over 55% in size; also: potency is read from the fitted curve at half-maximal effect
Procedure, shortened: (§1)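 Cell viability, CellTiter-Glo luminescence; 500-1,000 cells/well, 8- or 11-point titration, 48 h compound exposure at 37 degrees C, 5% CO2. Controls: DMSO neutral, bortezomib 2.3 µM final as positive.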

[3] = qHTS of pediatric cancer cell lines to identify multiple opportunities for drug repurposing: Primary screen for SJ-GBM2 cells (AID 1347091); also: potency is read from the fitted curve at half-maximal effect
Procedure, shortened: as §1

[4] = qHTS of pediatric cancer cell lines to identify multiple opportunities for drug repurposing: Primary screen for A673 cells (AID 1347092); also: nearly all actives have a fitted effect of over 45% in size; also: potency is read from the fitted curve at half-maximal effect
Procedure, shortened: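 A673 cells (500-1,000 cells/well) were treated 48 hours at 37 degrees C with compounds at 11-point (0.78 nM to 46 µM) or 8-point (0.59 nM to 46 µM) dilutions. Viability read by CellTiter-Glo luminescence; concentration-response curves fitted.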

[5] = qHTS of pediatric cancer cell lines to identify multiple opportunities for drug repurposing: Primary screen for SK-N-MC cells (AID 1347093); also: potency is read from the fitted curve at half-maximal effect
Procedure, shortened: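 Metabolically active cells were quantified by ATP-dependent luminescence (CellTiter-Glo, 15 min at room temperature) following 48 h treatment. Cells had been plated at 500-1,000 per well and settled for 5 h beforehand.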

[6] = qHTS of pediatric cancer cell lines to identify multiple opportunities for drug repurposing: Primary screen for BT-37 cells (AID 1347094); also: potency is read from the fitted curve at half-maximal effect
Procedure, shortened: (§2)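 Following a 5-hour attachment period, cells at 500-1,000/well received compounds and were cultured for 48 hours. CellTiter-Glo was added and luminescence read to estimate viable, metabolically active cells.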

[7] = qHTS of pediatric cancer cell lines to identify multiple opportunities for drug repurposing: Primary screen for NB-EBc1 cells (AID 1347095); also: potency is read from the fitted curve at half-maximal effect
Procedure, shortened: as §2

[8] = qHTS of pediatric cancer cell lines to identify multiple opportunities for drug repurposing: Primary screen for U-2 OS cells (AID 1347096); also: nearly all actives have a fitted effect of over 50% in size; also: potency is read from the fitted curve at half-maximal effect
Procedure, shortened: (§3)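 Cells (500-1,000/well) rested 5 h, then received compounds for 48 h; metabolically active cells were measured by CellTiter-Glo luminescence. Final concentrations spanned up to 46 µM (MIPE, 11-point) or 0.59 nM-46 µM (NPC, 8-point) in primary screens, 11-point in follow-ups.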

[9] = qHTS of pediatric cancer cell lines to identify multiple opportunities for drug repurposing: Primary screen for NB1643 cells (AID 1347099); also: nearly all actives have a fitted effect of over 50% in size; also: potency is read from the fitted curve at half-maximal effect
Procedure, shortened: as §2

[10] = qHTS of pediatric cancer cell lines to identify multiple opportunities for drug repurposing: Primary screen for LAN-5 cells (AID 1347100); also: potency is read from the fitted curve at half-maximal effect
Procedure, shortened: as §3

[11] = qHTS of pediatric cancer cell lines to identify multiple opportunities for drug repurposing: Primary screen for BT-12 cells (AID 1347101); also: nearly all actives have a fitted effect of over 25% in size; also: potency is read from the fitted curve at half-maximal effect
Procedure, shortened: as §3

[12] = qHTS of pediatric cancer cell lines to identify multiple opportunities for drug repurposing: Primary screen for Saos-2 cells (AID 1347097); also: nearly all actives have a fitted effect of over 40% in size; also: potency is read from the fitted curve at half-maximal effect
Procedure, shortened: as §2

[13] = qHTS of pediatric cancer cell lines to identify multiple opportunities for drug repurposing: Primary screen for SK-N-SH cells (AID 1347098); also: nearly all actives have a fitted effect of over 65% in size; also: potency is read from the fitted curve at half-maximal effect
Procedure, shortened: as §3

[14] = NS1 protein of Zika virus - qHTS assay to identify small molecule inhibitors in human HEK 293 cells (AID 1347053); also: series mostly up to about 46 µM; nearly all actives have a fitted effect of over 55% in size
Procedure, shortened: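 HEK 293 cells, seeded 20 h at 37 C, were pretreated with compound 1 h, then infected with ZIKV MR766 (MOI = 0.5) for 24 h. NS1 was read by TR-FRET with two anti-NS1 antibodies, normalized to uninfected and infected wells.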

Measured: Potency

CCC(C(=O)OCCOCCN(CC)CC)c1ccccc1 (configuration not stated)
not listed: [12] | [13] | [14]
inactive: all other assays above

CCCCCCCCCCCCCCC[C@H](O)[C@@H](N)CO
not listed: [10] | [11] | [14]
inactive: all other assays above

CCCCc1cc2ccccc2c(OCCN(C)C)n1
inactive: [14] | [1] | [4] | [7] | [8] | [9] | [10] | [11]

COc1cc([C@H]2Oc3cc([C@H]4Oc5cc(O)cc(O)c5C(=O)[C@@H]4O)ccc3O[C@@H]2CO)ccc1O
active: [5] 33.5 µM
not listed: [1] | [3] | [4] | [10] | [12]
inactive: all other assays above

CN1CCc2cccc3c2[C@H]1Cc1ccc(O)c(O)c1-3
inactive: [14] | [8]
active: [12] 21.1 µM | [10] 11.9 µM

O=C(CCCN1CC=C(n2c(=O)[nH]c3ccccc32)CC1)c1ccc(F)cc1
active: [9] 26.6 µM
inactive: [14] | [2] | [3] | [7] | [12] | [13]

CC(=O)Nc1ccc(S(=O)(=O)Nc2ccc([N+](=O)[O-])cc2)cc1
not listed: [10] | [13] | [14]
inactive: all other assays above

CCO[C@@H]1O[C@H](C(COCc2ccccc2)OCc2ccccc2)[C@H](OCc2ccccc2)[C@H]1O (some centres not stated)
inactive: [14] | [1] | [7] | [8] | [9] | [10]
active: [12] 26.6 µM

COc1ccc(C(Cl)=C(c2ccc(OC)cc2)c2ccc(OC)cc2)cc1
inactive: [14] | [1] | [5] | [13] | [9]

C[C@]12CCC(=O)C=C1C=C[C@@H]1[C@@H]2CC[C@@]2(C)[C@H]1CC[C@@]21CCC(=O)O1
inactive: [14] | [1] | [6] | [7] | [8] | [13]

O=C(Nc1ncc([N+](=O)[O-])s1)c1cccs1
inactive: [14]
active: [2] 16.8 µM | [6] 24.6 µM | [13] 24.4 µM | [9] 23.7 µM | [11] 12.3 µM

NCCNc1cccc2ccccc12
not listed: [14]
inactive: all other assays above

CC(C)=CCOc1ccc(/C=C/C(=O)c2ccc(OCC=C(C)C)cc2OCC(=O)O)cc1
inactive: [14] | [1] | [6] | [8]
active: [5] 21.1 µM | [9] 23.7 µM

C[C@@]12C(=O)OC(=O)[C@]1(C)C1CCC2O1
active: [1] 6.64 µM | [2] 3.35 µM | [3] 2.37 µM | [4] 6.68 µM | [5] 2.37 µM | [7] 2.37 µM | [8] 3.35 µM | [12] 1.5 µM | [13] 3.44 µM | [9] 1.19 µM | [10] 2.66 µM | [11] 6.92 µM

CCc1oc2ccccc2c1C(=O)c1cc(Br)c(O)c(Br)c1
inactive: [14] | [1] | [6] | [10]
active: [13] 19.4 µM

CCCCCCCCCCCCOCCOCCOCCOCCOCCOCCOCCOCCOCCO
inactive: [14] | [8] | [13] | [9]
active: [4] 21.1 µM | [6] 19.5 µM | [7] 21.1 µM

CCc1nn(CCCN2CCN(c3cccc(Cl)c3)CC2)c(=O)n1CCOc1ccccc1
inactive: [14] | [1] | [7] | [9]

CCCCC(CC)COC(=O)/C=C/c1ccc(OC)cc1 (configuration not stated)
not listed: [2] | [3] | [4]
inactive: all other assays above

CC1(C)OC[C@@H]2O[C@@]3(C(=O)O)OC(C)(C)O[C@H]3[C@@H]2O1
not listed: [2] | [3] | [4]
inactive: all other assays above

Nc1nc(Cl)nc2c1ncn2[C@@H]1O[C@H](CO)[C@@H](O)[C@@H]1F
inactive: [8]
active: [1] 0.264 µM | [2] 0.422 µM | [3] 0.0266 µM | [4] 0.422 µM | [5] 0.0299 µM | [6] 0.309 µM | [7] 0.211 µM | [10] 0.335 µM

NC(=O)c1ccccc1O
not listed: [12] | [14]
inactive: all other assays above

N[C@H](C(=O)O)[C@@H](O)c1ccc(O)c(O)c1
not listed: [5] | [10] | [13] | [14]
inactive: all other assays above

C[C@@H](O)[C@H]1C(=O)N2C(C(=O)O)=C([C@H]3CCCO3)S[C@H]12
not listed: [4] | [14]
inactive: all other assays above

— PubChem BioAssay (NCATS)
